# PubChem BioAssay (NCATS)
# Results filed as inconclusive are left out. Where a call stands in place of a potency, no number is given. The source made the active and inactive calls. The call rests on the fitted dose curve; in most records, active means well fitted curve in the direction sought with a large enough effect; inconclusive means small, poorly fitted or top-dose-only effect, or another doubt; inactive means no such curve, though single readings can be large; an effect the other way counts as inactive or inconclusive.
# Assays:
# [1] = system: Zika virus NS2B-NS3 protease (unlinked complex); test: Primary screen GU Rhodamine qHTS for Zika virus inhibitors: Unlinked NS2B-NS3 protease assay (AID 1347159); further: nearly all actives have a fitted effect of over 60% in size
# In short: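 Buffer 10 mM Tris-HCl pH 8.0, 0.01% Tween 20. Unlinked protease 25 nM; compound preincubation 15 min, RT, protected from light. Substrate Rhod110, 1.5 microM; ~15% conversion in 15 min.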
# [2] = system: Zika virus NS2B-NS3 protease (linked construct); test: Primary screen NINDS Rhodamine qHTS for Zika virus inhibitors (AID 1347160); further: nearly all actives have a fitted effect of over 55% in size
# In short: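 Aprotinin served as in-plate control. Conditions: 25 nM linked NS2B-NS3, pH 8.0 Tris buffer, titrated compounds, 15 min preincubation and 15 min reaction with 1.5 microM Rhod110 substrate at room temperature.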
# [3] = Confirmatory screen NINDS Rhodamine qHTS for Zika virus inhibitors (AID 1347161); further: potency means the concentration at half of the fitted maximal effect; nearly all actives have a fitted effect of over 60% in size
# In short: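 Enzyme (25 nM, linked NS2B-NS3) was preincubated 15 min with compound in 10 mM Tris-HCl pH 8.0, 0.01% Tween 20. Rhodamine110 substrate (1.5 microM) was then added and fluorescence read at start and after 15 min.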
# [4] = system: Zika virus NS2B-NS3 protease (linked); test: 384 well plate NINDS AMC confirmatory qHTS for Zika virus inhibitors (AID 1347163); further: potency means the concentration at half of the fitted maximal effect; nearly all actives have a fitted effect of over 50% in size
# In short: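 Fluorescence at 355/460 nm was read after 25 minutes of cleavage of 30 microM Ac-VKTGKR-AMC at room temperature, in the dark. Before substrate addition, compounds (up to 1 mM final) sat ~15 minutes with 5, 30 or 60 nM linked protease. Signals were normalized to no-enzyme and no-inhibitor wells.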
# [5] = system: Zika virus NS2B-NS3 protease (linked construct); test: 384 well plate NINDS Rhodamine confirmatory qHTS for Zika virus inhibitors (AID 1347164);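 further: fluorescence from protease cleavage of Ac-LKRR-rhodamine 110 substrate; potency means the concentration at half of the fitted maximal effect; nearly all actives have a fitted effect of over 65% in size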
# In short: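 Linked NS2B-NS3 protease (final 5, 30 or 60 nM) preincubated ~15 minutes with compounds, then 10 microM Ac-LKRR-Rhodamine 110 added. Fluorescence (485/538 nm) read after 25 minutes at room temperature, normalized to no-enzyme and no-inhibitor controls.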
# [6] = Vero cells viability qHTS for Zika virus inhibitors (AID 1347167)
# In short: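 Luminescent ATP readout (CellTiter Glo) after 30 min at 37 degrees C gives viability; cells in DMEM + 4% FBS were treated 24 to 48 hours with compound, following overnight attachment.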
smiles,measurement,setting,value
Cc1c(C)c(NCC(=O)N(C)C2CCN(Cc3ccc(C(N)=O)cc3)CC2)c(C)c(C)c1N,Potency,[1],inactive
same,Potency,[2],inactive
CC1(C)O[C@H]2CC(=O)OC[C@@]23C1=C(O)C(=O)[C@]1(C)C3CC[C@@]2(C)[C@H](c3ccoc3)OC(=O)[C@H]3O[C@]321 (stereo partly specified),Potency,[1],inactive
same,Potency,[2],inactive
CCCCS(=O)(=O)NC(Cc1ccc(OCCCCC2CCNCC2)cc1)C(=O)O (stereo unspecified),Potency,[1],inactive
same,Potency,[2],inactive
CC(=O)OC(C)C(C)(O)C(=O)O[C@@H]1CC[C@]2(C)CC(=O)C(=C(C)C)C[C@H]2[C@]1(C)OC(C)=O (stereo partly specified),Potency,[1],inactive
same,Potency,[2],inactive
Cc1ccccc1-c1cc(N2CCN(C)CC2)ncc1N(C)C(=O)C(C)(C)c1cc(C(F)(F)F)cc(C(F)(F)F)c1,Potency,[1],inactive
same,Potency,[2],inactive
Cc1c(NC(=O)N2CCOCC2)ccc2c1c1ccccc1n2C(C)C,Potency,[1],inactive
same,Potency,[2],inactive
CC1(C)C2CC[C@@]34CC(CC[C@H]3[C@]2(C)CC[C@@H]1O[C@@H]1O[C@H](CO)[C@@H](O)[C@H](O)[C@H]1O)[C@](C)(O)C4 (stereo partly specified),Potency,[1],inactive
same,Potency,[2],inactive
CN(C)c1ccc(C2O[C@@H](c3ccccc3)C[C@H](c3ccccc3)O2)cc1 (stereo partly specified),Potency,[1],inactive
same,Potency,[2],inactive
C=C1C2CCC3CC2(CC(O)C2(O)C1CC(OC1OC(CO)C(O)C(O)C1O)C2(C)C)CC3(C)O (stereo unspecified),Potency,[3],9.61 µM (active)
same,Potency,[4],35.5 µM (active)
same,Potency,[5],501 nM (active)
same,outcome,[6],inactive
CC1=C2CC3C(CCC3(C)O)C(C)(O)CC2OC1=O (stereo unspecified),Potency,[3],44.1 µM (active)
